Assay results: PubChem BioAssay AID1159580 (chemical genetic matrix, 2015)
The campaign covered roughly 5,500 compounds. About 2,000 (36%) were called active. Another 18% or so got no clear call; they are omitted. This is one part of the list. A number with no mark means an inactive call. Rule as the data show it: active = normalized growth mostly below about 0.91 (no sharp cut-off); inconclusive = no clear call, values can overlap the other calls; inactive = mostly above about 0.92.

Experiment: chemical genetic growth profiling, strain panel (AID 1159580);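 also: tested at 20 µM; growth read once vehicle control cultures reached saturation at 30 °C; 1 = growth at the plate median or of vehicle wells; lower values mean less growth of the strain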
Details: S. cerevisiae deletion strains, growth OD

N#Cc1nccnc1Sc1ccc(Cl)cc1
normalized growth (locus YAL013W, strain DEP1, hits give low values): 0.946
normalized growth (locus YBR229C, strain ROT2, hits give low values): 0.936
normalized growth (locus YDL101C, strain DUN1, hits give low values): 0.948
normalized growth (locus YDR150W, strain NUM1, hits give low values): 1.03
normalized growth (locus YEL061C, strain CIN8, hits give low values): 0.914
normalized growth (locus YGR078C, strain PAC10, hits give low values): 0.962
normalized growth (locus YHR030C, strain SLT2, hits give low values): 0.537 (active)
normalized growth (locus YHR087W, strain rtc3, hits give low values): 0.978
normalized growth (locus YJL187C, strain SWE1, hits give low values): 0.949
normalized growth (locus YJR043C, strain POL32, hits give low values): 0.993
normalized growth (locus YJR075W, strain HOC1, hits give low values): 0.986
normalized growth (locus YKL190W, strain CNB1, hits give low values): 0.932
normalized growth (locus YLR039C, strain RIC1, hits give low values): 0.698 (active)
normalized growth (locus YLR058C, strain SHM2 (second series), hits give low values): 0.929 (active)
normalized growth (locus YLR085C, strain ARP6, hits give low values): 0.686 (active)
normalized growth (locus YLR262C, strain YPT6, hits give low values): 0.729 (active)
normalized growth (locus YML094W, strain GIM5, hits give low values): 0.905
normalized growth (locus YMR219W, strain ESC1, hits give low values): 0.93 (active)
normalized growth (locus YMR263W, strain SAP30, hits give low values): 0.963
normalized growth (locus YNL128W, strain TEP1, hits give low values): 0.945
normalized growth (locus YNL153C, strain GIM3, hits give low values): 0.988
normalized growth (locus YNL298W, strain CLA4 (second series), hits give low values): 0.868
normalized growth (locus YNL322C, strain KRE1, hits give low values): 0.925 (active)
normalized growth (locus YNR030W, strain Alg12, hits give low values): 0.927
normalized growth (locus YPL055C, strain LGE1, hits give low values): 1.01
normalized growth (locus YPL241C, strain CIN2, hits give low values): 0.941
normalized growth (locus YPR135W, strain CTF4, hits give low values): 0.556 (active)
